Screening results deposited in PubChem BioAssay by several laboratories.
In the library only some 4.1% were active in any assay of this set; here they are far more common.
Peg3 prom inh – Peg3 promoter activity inhibition. HeLa PEG-Prom luciferase reporter, luminescence, overnight. inhibition, % at 20 µM. 1.7% of 360,000 active;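 active = inhibition of at least 50% at 20 µM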
TROY NFkB inh – inhibitors of TROY-dependent NF-kB signaling. Q293 LMP1-TROYcd NF-kB luciferase reporter, 4 h. inhibition, % at 10 µM. 0.98% of 360,000 active;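 active = compounds whose plate-normalised and pattern-corrected inhibition of the luciferase reporter signal at the single screening dose is 50% or more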
MITF TRPM1 inh – MITF TRPM1 promoter inhibition in SK-MEL-5 cells; inhibition, % at 12.5 µM; 0.83% of 330,000 active; AID 488899; SK-MEL-5 TRPM1 promoter luciferase, 24 h;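 active = mean inhibition across replicates of 60% or more, whatever share of single replicates reaches that level; inconclusive = some that reach 60%, reason not given; inactive = mean inhibition across replicates below 60%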
TWEAK Fn14 block – TWEAK-Fn14 signaling inhibition; AID 1159606; inhibition, % at 10 µM; TWEAK-stimulated Fn14 reporter cells, luciferase luminescence, 8 h; 2% of 360,000 active; in the data active = inhibition above about 50%
Shn3 3UTR inh – inhibitors of Schnurri-3 3'UTR reporter in osteoblasts | inhibition, % at 12.5 µM | 0.52% of 360,000 active | Clone20 osteoblast Shn3 3'UTR firefly luciferase, 24 h;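 active = mean inhibition of at least 75% with every replicate also reaching 75%; inconclusive = mean inhibition at least 75% but some replicate below; inactive = mean inhibition below 75%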;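 also: 0% = median of neutral control wells and 100% = pilot-screen positive control compound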
LMP1 NFkB inh – Epstein-Barr LMP1 NF-kappaB reporter inhibition; LMP1-induced NF-kappaB luciferase reporter cells, luminescence; inhibition, % at 12.5 µM; 0.69% of 350,000 active; AID 504558; in the data active = inhibition above about 41%; inconclusive = no clear call, values can overlap the other calls;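 also: 0% = neutral control wells and 100% = reference inhibitor control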
* hit, by the source's call; ? = inconclusive; . = no result shown; ! = not active in a repeat.

SMILES | Peg3 prom inh | TROY NFkB inh | MITF TRPM1 inh | TWEAK Fn14 block | Shn3 3UTR inh | LMP1 NFkB inh
C[C@H]1COC(=O)[C@H](Cc2ccc(F)cc2)CC/C=C/C[C@@H](CC(=O)N[C@@H](CO)Cc2ccccc2)C(=O)N1 | 16 | 6 | -18 | -3 | 8 | -1
CC(C)C[C@@H]1NC(=O)[C@H](Cc2ccccc2)N(C)C(=O)[C@H](C)NC(=O)c2ccccc2NC(=O)[C@H](Cc2ccc(O)cc2)N(C)C1=O | 52* | -3 | 18 | 26 | 45 | 1
COc1cccc(C(C(=O)NC(C)(C)C)N(C(=O)CCC(=O)Nc2cc(C)on2)c2ccc3c(c2)OCCO3)c1OC (configuration not stated) | 6 | 8 | -5 | 23 | -43 | 15
N#Cc1cc2nc(O)c(O)nc2cc1[N+](=O)[O-] | -2 | -13 | 5 | 14 | -2 | 0
CN(C)c1cc(O)c(C(=S)Nc2ccccc2)c(N(C)C)c1 | -27 | -9 | -13 | 12 | -1 | -19
Cc1ccc(Cn2nc(C)c(NC(=O)CSc3nc4c(c(C(F)(F)F)n3)CCc3ccccc3-4)c2C)cc1 | 50* | -3 | -11 | 11 | 0 | 3
Fc1ccc(N=Cc2ccc[nH]2)cc1 | 5 | 2 | -2 | 10 | 2 | 8
c1ccc2c(c1)ccn2CCCN1CCCCC1 | -9 | -11 | 12 | -10 | 9 | -8
O=C1C(Cl)=C(NCCCN2CCOCC2)C(=O)c2ccccc21 | -49 | -51 | 98* | 0 | -5 | -12
CC(C)CN1CCN(Cc2ccc(Oc3ncccn3)cc2)CC1CCO (configuration not stated) | 14 | 3 | 2 | 7 | -3 | -22
CCOC(=O)c1cc(NC(=O)NC2CCCCC2)c(C)nc1C | 20 | 4 | 7 | 109* | -2 | -8
c1ccc2sc(NCC3CCCO3)nc2c1 (configuration not stated) | -170 | -32 | -52 | -10 | -19 | -20
COCCCn1c(SCC(=O)Nc2ccc3c(c2)OCCO3)nnc1-c1ccoc1C | -22 | 16 | 0 | 64* | 12 | -8
COc1ccc(-c2noc(CCCCC(=O)N3CCN(c4cc(C)ccc4C)CC3)n2)cc1 | -7 | 44 | 53 | 64* | 92* | 37
CCn1c(SCC(=O)N2CCN(c3ccccc3)CC2)nnc1-c1cc2cc(Cl)ccc2o1 | 3 | 59* | 2 | 47 | -10 | 31
COc1ccc(NC(=O)CSc2nc3c(sc4ccccc43)c(=O)n2CCCN2CCCC2)cc1 | 69* | -42 | 83* | -19 | -5 | 2
COC(=O)c1ccc(C(=O)OC)c(NC(=O)CN2CCN(c3ccccc3)CC2)c1 | 31 | 13 | 9 | -10 | 59 | 10
N=c1c(C(=O)NC2CCCCC2)cc2c(=O)n3ccccc3nc2n1Cc1ccccc1 | 18 | -8 | -23 | -19 | 18 | 16
Cc1ccc(CN2C(=O)CCC2C(=O)NCCCN2CCOCC2)cc1 (configuration not stated) | 13 | 8 | 0 | -12 | -15 | 4
COC(=O)CCC(C)N1CCC(Oc2ccc(C(=O)N3CCCC3)cc2)CC1 (configuration not stated) | -16 | -1 | 7 | 1 | 12 | -1
OCCNc1nc(Cl)nc(NCc2ccco2)n1 | 11 | -16 | 4 | 20 | 1 | -6
COCCN1C(=O)COc2ccccc2C1C(=O)NC1CCCC1 (configuration not stated) | . | -10 | . | 21 | . | .
COc1ccccc1N1CCN(C(=O)CSc2ncccc2-c2nc3ccccc3[nH]2)CC1 | 16 | -5 | 10 | 56* | 32 | 22
CN(C)S(=O)(=O)c1ccc(C(=O)Nc2ccc3nc(N4CCOCC4)sc3c2)cc1 | -7 | -4 | -11 | -28 | -29 | -5
NS(=O)(=O)c1ccc(N/N=C2/CCCc3ccccc32)c([N+](=O)[O-])c1 | 0 | 2 | -10 | -41 | 2 | 12
SMILES | Peg3 prom inh | TROY NFkB inh | MITF TRPM1 inh | TWEAK Fn14 block | Shn3 3UTR inh | LMP1 NFkB inh
CC(=O)Oc1cc(O)c2c(=O)c(OC(C)=O)c(-c3ccc(OC(C)=O)c(OC(C)=O)c3)oc2c1 | -15 | 28 | -13 | 68* | -36 | 0
O=C(NCc1ccc(F)cc1)C(c1ccccc1)c1ccccc1 | 12 | 1 | 3 | 54* | 15 | 2
CC(=O)NC(c1cc(Cl)c2cccnc2c1O)C(C)C (configuration not stated) | 37 | -7 | 29 | -6 | 86* | 23
Cc1n[nH]c(C)c1S(=O)(=O)Nc1ccc2c(c1)OCCO2 | -15 | 63* | -2 | 82* | 43 | 29
O=C(NCC(=O)c1ccccc1)OCc1ccc([N+](=O)[O-])cc1 | -44 | -16 | -23 | -1 | 1 | 68*
COc1ccc(NC(=O)COC(=O)CCc2ccc(S(=O)(=O)N3CCOCC3)cc2)cc1OC | -3 | 8 | -1 | -16 | 4 | 5
Cc1cc(C)c(S(=O)(=O)Nc2nnc(CC(C)C)s2)c(C)c1 | 4 | 3 | -6 | -7 | 19 | 82*
CCC(C)(C)c1ccc(OCCCC[n+]2cccc(C)c2)c(C(C)(C)CC)c1 | 101* | 48 | 98* | 77* | 88* | 24
CCOC(=O)COc1ccc(Br)cc1/C=C/c1[nH]c(=O)[nH]c(=O)c1[N+](=O)[O-] | -5 | 24 | -3 | 62* | 2 | -1
CCc1ccc(C2c3[nH]c4ccccc4c3CCN2C(=O)CNC(N)=O)cc1 (configuration not stated) | 17 | 17 | 20 | 7 | 13 | -2
COc1ccc(N(C)S(=O)(=O)c2ccc(Cl)c(C(=O)NNC(=O)c3ccccc3O)c2)cc1 | 16 | -11 | 7 | 10 | 6 | 1
CCN1CCN(c2cc(SC(C)C)nc(-c3ccc(OC)cc3)n2)CC1 | 53* | -6 | -3 | -9 | -22 | -10
COc1cc(C(=O)NC(=S)N(CCc2ccccc2)CCc2ccccc2)cc(OC)c1OC | 44 | 70* | 17 | 38 | 60 | 26
COc1cc(Nc2ccccn2)cc(C(=O)Nc2cccc(C(F)(F)F)c2)c1 | 81*! | 17 | 14 | 50*! | 35 | -2
CCc1ccccc1NC(=O)NC(C)c1ccc2c(c1)OCO2 (configuration not stated) | -3 | 9 | 12 | 11 | 13 | 7
CC(=O)Nc1cccc(NC(=O)c2cc(-c3cccnc3)nc3ccc(Br)cc23)c1 | 61* | -8 | 8 | 32 | 24 | -10
CC[n+]1c(C)sc2c3ccsc3ccc21 | 18 | 16 | 7 | -4 | -9 | 2
OC1c2cc(Br)ccc2N=C2CCCN21 (configuration not stated) | 26 | 19 | 2 | -3 | -12 | -15
O=C(NC(=S)/C(=C1\CCCCCN1)[N+](=O)[O-])c1ccccc1 | -15 | 87* | 27 | 99* | 33 | 40*
CCCN(CCC)c1ncnc2c1cnn2-c1ccc(OC)cc1 | -278 | 62* | -133 | 53* | -43 | -27
CC1CCCC(C)N1C(=O)COC(=O)c1cc(S(=O)(=O)N2CCOCC2)ccc1Cl (configuration not stated) | 15 | 11 | 9 | -13 | -9 | 0
